Measurements from PubChem BioAssay (EPA / NIEHS).
Inconclusive results are not listed. Active and inactive are the calls of the source. How the source made its calls: active means hit-call score of the fitted dose curve at least 0.9, where 1 is the maximum; inconclusive means response in the unintended direction; inactive means score below 0.9.

Biological target: Retinoic acid receptor RXR-alpha (Homo sapiens) (UniProt P19793)
Assay: ATG_RXRa_TRANS: Attagene TRANS-FACTORIAL HepG2 Assay for human Retinoid X Receptor alpha (RXRa) (AID 2283012)
How it was run: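 Cells (HepG2) carried transiently transfected GAL4-responsive reporter units. Following a 24 h chemical incubation, reporter mRNA induction was read via RT-PCR fragment analysis; DMSO served as negative control and baseline.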

Retinoic acid receptor RXR-alpha (Homo sapiens), sequence (P19793 whole entry, looked up): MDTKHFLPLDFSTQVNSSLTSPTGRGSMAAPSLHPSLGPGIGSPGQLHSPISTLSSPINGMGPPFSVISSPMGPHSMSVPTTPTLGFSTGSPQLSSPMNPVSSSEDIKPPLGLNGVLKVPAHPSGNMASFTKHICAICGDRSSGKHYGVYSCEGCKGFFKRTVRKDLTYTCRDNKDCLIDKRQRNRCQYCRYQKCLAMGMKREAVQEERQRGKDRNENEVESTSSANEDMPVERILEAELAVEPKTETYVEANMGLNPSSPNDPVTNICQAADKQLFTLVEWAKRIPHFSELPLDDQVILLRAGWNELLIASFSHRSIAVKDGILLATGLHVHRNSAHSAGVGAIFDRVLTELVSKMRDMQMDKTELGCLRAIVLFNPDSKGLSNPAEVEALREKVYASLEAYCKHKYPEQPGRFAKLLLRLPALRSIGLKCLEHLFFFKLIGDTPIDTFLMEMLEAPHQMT

Q: How did the outcome turn out when `O=[N+]([O-])c1cccc2ccccc12` was run?
A: inactive

Q: With `Cc1ccc2nc3sc(=O)sc3nc2c1` as the molecule, how does the outcome read?
A: inactive

Q: For `c1ccc(-c2cccc(-c3ccccc3)c2)cc1`, which outcome is on record?
A: inactive

Q: For `CCC(C)(C#N)N=NC(C)(C#N)CC` (stereo not drawn), which outcome is on record?
A: inactive

Q: For `Cc1ccccc1OP(=O)(Oc1ccccc1)Oc1ccccc1`, which outcome is on record?
A: inactive

Q: `COCC(=O)N(c1c(C)cccc1C)[C@H](C)C(=O)OC` was tested. Which outcome did it give?
A: inactive

Biological target: human Retinoid X Receptor beta (RXRb), RXRB (gene 6257) (UniProt P28702)
Sequence (P28702 whole entry, looked up): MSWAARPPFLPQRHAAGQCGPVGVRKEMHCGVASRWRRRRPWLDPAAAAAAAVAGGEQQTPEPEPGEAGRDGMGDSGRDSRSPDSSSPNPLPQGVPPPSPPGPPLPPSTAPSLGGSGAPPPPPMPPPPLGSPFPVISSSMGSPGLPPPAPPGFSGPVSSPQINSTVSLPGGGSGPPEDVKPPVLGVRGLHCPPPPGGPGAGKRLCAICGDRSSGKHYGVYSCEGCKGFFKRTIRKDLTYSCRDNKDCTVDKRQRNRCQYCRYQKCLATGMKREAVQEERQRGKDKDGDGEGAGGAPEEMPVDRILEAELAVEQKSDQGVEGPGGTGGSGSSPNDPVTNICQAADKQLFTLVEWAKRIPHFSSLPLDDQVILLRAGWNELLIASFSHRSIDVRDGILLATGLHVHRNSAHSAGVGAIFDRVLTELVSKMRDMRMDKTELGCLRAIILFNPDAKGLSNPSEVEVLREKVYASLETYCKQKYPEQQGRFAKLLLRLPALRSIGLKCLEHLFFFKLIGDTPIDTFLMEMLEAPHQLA
Assay: ATG_RXRb_TRANS: Attagene TRANS-FACTORIAL HepG2 Assay for human Retinoid X Receptor beta (RXRb) (AID 2283013)
How it was run: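 Multiplexed TRANS reporter assay in HepG2; 24 h dosing; reporter mRNA by RT-PCR/CE fluorescence; gain-of-signal relative to DMSO.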

Q: With `O=S(=O)(C(Cl)(Cl)Cl)C(Cl)(Cl)Cl` as the molecule, how does the AC50 read?
A: 20 µM (active)

Q: For `O=C(Cc1ccccc1)OCCc1ccccc1`, which outcome is on record?
A: inactive

Q: For `C[C@]12CC[C@@H](O)C[C@@H]1CC[C@@H]1[C@@H]2CC[C@]2(C)C(=O)CC[C@@H]12`, which outcome is on record?
A: inactive

Q: Which outcome does the source give for `NC(=O)CCl` here?
A: inactive

Q: With `C#CCOC(=O)/C=C(C)/C=C/CC(C)CCCC(C)C` (stereo not drawn) as the molecule, how does the AC50 read?
A: 3.9 µM (active)

Q: Which outcome does the source give for `CCCCCCCCCCCCN(C)C` here?
A: inactive

Q: `Cc1ccccc1OP(=O)(Oc1ccccc1C)Oc1ccccc1C` was tested. Which outcome did it give?
A: inactive

Q: With `CCOC(=O)CC(=O)CCl` as the molecule, how does the outcome read?
A: inactive

Q: How did the outcome turn out when `O=C1C=CC(=O)c2ccccc21` was run?
A: inactive

Q: `Oc1ccc(Cc2ccc(O)cc2)cc1` was tested. Which outcome did it give?
A: inactive

Q: `CC(C=O)Cc1ccc2c(c1)OCO2` (stereo not drawn) was tested. Which outcome did it give?
A: inactive

Q: With `Nc1c(Oc2ccccc2)cc(O)c2c1C(=O)c1ccccc1C2=O` as the molecule, how does the AC50 read?
A: 17.4 µM (active)

Q: `CC(C)(C)c1cc([N+](=O)[O-])cc(C(C)(C)C)c1O` was tested. Which AC50 did it give?
A: 2.54 µM (active)

Q: `[Cl][Sn]([c]1ccccc1)([c]1ccccc1)[c]1ccccc1` was tested. Which AC50 did it give?
A: 0.000965 µM (active)

Q: For `CC1(C)[C@H](C(=O)O[C@H](C#N)c2cccc(Oc3ccccc3)c2)[C@@H]1/C=C(\Cl)C(F)(F)F`, which outcome is on record?
A: inactive

Q: How did the AC50 turn out when `O=[N+]([O-])c1cccc2ccccc12` was run?
A: 100 µM (active)

Q: For `c1ccc(-c2cccc(-c3ccccc3)c2)cc1`, which AC50 is on record?
A: 7.98 µM (active)

Q: How did the outcome turn out when `CCC(C)(C#N)N=NC(C)(C#N)CC` (stereo not drawn) was run?
A: inactive

Biological target: human Thyroid Receptor alpha (THRa1), THRA (gene 7067) (UniProt P10827)
Sequence (P10827 whole entry, looked up): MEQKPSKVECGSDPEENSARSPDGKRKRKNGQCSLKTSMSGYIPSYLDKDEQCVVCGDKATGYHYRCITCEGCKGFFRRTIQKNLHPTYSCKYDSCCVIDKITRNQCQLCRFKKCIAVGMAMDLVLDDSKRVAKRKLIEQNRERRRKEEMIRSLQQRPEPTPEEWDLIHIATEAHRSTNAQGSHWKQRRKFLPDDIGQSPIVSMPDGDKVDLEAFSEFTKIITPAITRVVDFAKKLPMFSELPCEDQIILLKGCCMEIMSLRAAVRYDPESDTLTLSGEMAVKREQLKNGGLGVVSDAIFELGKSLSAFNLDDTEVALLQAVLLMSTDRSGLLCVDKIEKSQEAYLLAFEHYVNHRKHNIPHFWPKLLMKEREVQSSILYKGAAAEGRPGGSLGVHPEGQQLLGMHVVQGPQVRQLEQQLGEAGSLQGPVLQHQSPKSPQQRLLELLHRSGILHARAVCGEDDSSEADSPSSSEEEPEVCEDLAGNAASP
Assay: ATG_THRa1_TRANS: Attagene TRANS-FACTORIAL HepG2 Assay for human Thyroid Receptor alpha (THRa1) (AID 2283014)
How it was run: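 Transcripts from GAL4-UAS-driven reporters, measured after 24 h compound exposure by RT-PCR plus capillary electrophoresis of 6-FAM-labeled fragments, were fitted for gain of signal relative to DMSO. Cells: transiently transfected HepG2 expressing NR-Gal4 chimeras.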

Q: For `Cc1cc(Cl)ccc1OC(C)C(=O)O` (stereo not drawn), which outcome is on record?
A: inactive

Q: `CCOP(=S)(OCC)OP(=S)(OCC)OCC` was tested. Which outcome did it give?
A: inactive

Q: With `NC(=O)CCl` as the molecule, how does the outcome read?
A: inactive

Q: How did the outcome turn out when `O=c1oc2ccccc2c(O)c1C(CC(O)c1ccc(-c2ccc(Br)cc2)cc1)c1ccccc1` (stereo not drawn) was run?
A: inactive

Q: For `CCCCCCCCCCCCN(C)C`, which outcome is on record?
A: inactive

Q: With `O=C1C=CC(=O)c2ccccc21` as the molecule, how does the outcome read?
A: inactive

Q: With `CC(C)(COCC1CO1)COCC1CO1` (stereo not drawn) as the molecule, how does the outcome read?
A: inactive

Q: For `Oc1ccc(Cc2ccc(O)cc2)cc1`, which outcome is on record?
A: inactive

Q: How did the outcome turn out when `CC(C=O)Cc1ccc2c(c1)OCO2` (stereo not drawn) was run?
A: inactive

Q: `Nc1c(Oc2ccccc2)cc(O)c2c1C(=O)c1ccccc1C2=O` was tested. Which outcome did it give?
A: inactive

Q: For `CC(C)(C)c1cc([N+](=O)[O-])cc(C(C)(C)C)c1O`, which outcome is on record?
A: inactive

Q: Which outcome does the source give for `Oc1c(Cl)cc(Cl)cc1Cl` here?
A: inactive

Q: For `CC1(C)[C@H](C(=O)O[C@H](C#N)c2cccc(Oc3ccccc3)c2)[C@@H]1/C=C(\Cl)C(F)(F)F`, which outcome is on record?
A: inactive

Q: For `O=[N+]([O-])c1cccc2ccccc12`, which outcome is on record?
A: inactive

Q: `Cc1ccc2nc3sc(=O)sc3nc2c1` was tested. Which AC50 did it give?
A: 6.55 µM (active)

Q: With `c1ccc(-c2cccc(-c3ccccc3)c2)cc1` as the molecule, how does the outcome read?
A: inactive

Q: With `CCC(C)(C#N)N=NC(C)(C#N)CC` (stereo not drawn) as the molecule, how does the outcome read?
A: inactive

Q: Which outcome does the source give for `CCN(CC)C(=O)C(Cl)=C(C)OP(=O)(OC)OC` here?
A: inactive

Q: Which outcome does the source give for `Cc1ccccc1OP(=O)(Oc1ccccc1)Oc1ccccc1` here?
A: inactive
